In PubChem BioAssay one finds composite z-score, composite Z-score and z-score data, which are given here for six molecules.

One assay deals with Albumin (Bos taurus) (UniProt P02769). In words: bovine serum albumin binders on microarray, profiling panel, artefact control for SMM control protein annotation, biochemical, small-molecule microarray, Alexa647 label, 635/667 nm fluorescence (AID 1118).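 Further: score merges 667 nm emission intensity and signal-to-noise per printed compound spot.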 To be noted: BSA-A647 binding, fluorescence 635 nm, higher = more signal.
Assay [1] in a line: small-molecule microarray binders of probe aXIP, primary screen, biochemical, NeuroSMM set, 635/667 nm fluorescence (AID 1119).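 Further: probe is the protein aXip251-270 applied at 1 µg/mL to compound-printed slides; binding of probe to printed compounds measured as 667 nm fluorescence plus signal to noise.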 The settings on record: higher = more signal, called active from +8 up or from −8 down.
Assay [2] can be described thus: small-molecule binders of probe aNOTCH3, primary screen, biochemical, small-molecule microarray, 635/667 nm fluorescence (AID 1120).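 Further: probe is a biotin-tagged antibody raised against NOTCH3 rather than NOTCH3 protein; score merges spot fluorescence near 667 nm with spot signal to noise.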 To be noted: higher = more signal.
Assay [3] can be described thus: small-molecule binders of probe aNOTCH2, primary screen, biochemical, small-molecule microarray, 635/667 nm fluorescence (AID 1121).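 Further: score merges feature fluorescence read at 667 nm with its signal to noise.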 The settings on record: higher = more signal.
Assay [4] deals with Carbonic anhydrase 2 (Homo sapiens) (UniProt P00918). In words: CAII small-molecule binders, profiling panel, biochemical, small-molecule microarray, Alexa647-labelled CAII (AID 1122). To be noted: CAII-A647 binding fluorescence, higher = more signal.
The nature of assay [5]: COS7 lysate on small-molecule microarray, probe aHis, 635 nm (AID 1123).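 Further: z-score combines 667nm fluorescence intensity with signal-to-noise per printed compound spot.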 To be noted: COS7 cell lysate, fluorescence, higher = more signal.
A short description of assay [6]: compound binding in COS7 lysate, probe aLAP1, primary screen, cell lysate, small-molecule microarray (AID 1124).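 Further: lysate comes from COS7 cells expressing LAP1 and is applied at 0.3 µg/mL; score merges spot fluorescence near 667 nm with signal-to-noise over triplicate slides.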 The settings on record: probe aLAP1, fluorescence, higher = more signal.
For another assay, the system named is Sam68 (KHDRBS1). In words: Sam68 small-molecule binders, primary screen, biochemical, small-molecule microarray, 635 nm fluorescence (AID 1125).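 Further: score merges 667 nm channel intensity with signal to noise over triplicate slides.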 To be noted: small-molecule microarray binding, higher = more signal.
Assay [7] relates to Chordin-like protein 2 (CHRDL2). In words: CHRDL2 small-molecule binders, primary screen, biochemical, small-molecule microarray, 635 nm fluorescence (AID 1126).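 Further: printed compound slides probed with Chrdl2 protein at 4 µg/mL for 1 h at 4 C; score merges 667 nm emission intensity with signal to noise over three replicate slides.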 The settings on record: small-molecule microarray binding, fluorescence 635 nm; higher = more signal.
Assay [8] concerns the target Concanavalin-A (Canavalia ensiformis) (UniProt P02866). Description: ConA small-molecule binders, primary screen, artefact control for SMM control protein annotation, biochemical, small-molecule microarray, Alexa647 label, 635 nm (AID 1127).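 Further: z combines 667 nm emission intensity with signal-to-noise across three replicate slides.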 To be noted: ConA-A647 binding fluorescence, higher = more signal.
Assay [9] is described as follows: anti-His antibody binders, primary screen, artefact control for SMM control protein annotation, biochemical, small-molecule microarray, 635 nm fluorescence (AID 1128).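 Further: score merges feature fluorescence with signal-to-noise for each printed compound spot.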 The settings on record: anti-His Alexa647 antibody binding, higher = more signal.
Assay [10] deals with Human papillomavirus type 1a E7 protein (residues 1-88). In words: HPV1a E7 small-molecule binders, primary screen, biochemical, small-molecule microarray, residues 1-88, 635 nm (AID 1129). To be noted: small-molecule microarray binding, fluorescence 635 nm; higher = more signal.
Assay [11] has as its target Focal adhesion kinase 1 (Homo sapiens) (UniProt Q05397). Description: small-molecule microarray binders of FAK, primary screen, biochemical, 635/667 nm fluorescence, BSA, DTT (AID 1130).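 Further: composite of spot emission at 667 nm and signal to noise over triplicate slides.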 To be noted: PTK2 binding, 635 nm fluorescence, higher = more signal.
The test system of assay [12] is Fibrinogen (Alexa647-labelled). In words: fibrinogen binders on compound microarrays, profiling panel, artefact control for SMM control-protein annotation, biochemical, small-molecule microarray, 635/667 nm fluorescence (AID 1131).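 Further: z-score merges 667 nm fluorescence with per-spot signal-to-noise over triplicate slides.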 To be noted: fibrinogen-A647 binding fluorescence, higher = more signal.
Assay [13] deals with Follistatin (Homo sapiens) (UniProt P19883). Description: follistatin binders on small-molecule microarrays, primary screen, biochemical, small-molecule microarray, 635/667 nm fluorescence (AID 1132). The settings on record: FST binding, 635 nm fluorescence, higher = more signal.
For assay [14], the target named is Fibroblast growth factor 2 (Homo sapiens) (UniProt P09038). In words: FGF2 binders on small-molecule microarrays, primary screen, biochemical, small-molecule microarray, 635/667 nm fluorescence (AID 1133). To be noted: small-molecule microarray binding, FGF2, fluorescence 635/667; higher = more signal.
Assay [15] in a line: mitochondrial membrane potential change in A549 cells, profiling panel, cell-based, JC-1 fluorescence, basal, 24 h, 100 nL (AID 1138).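 Further: A549 lung adenocarcinoma cells under basal conditions with no added stimulus; test concentration not given here.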 The settings on record: higher = more signal.
Another assay deals with Lefty1. Description: Lefty1 binders on small-molecule microarrays, primary screen, biochemical, small-molecule microarray, 635/667 nm fluorescence (AID 1139). The settings on record: small-molecule microarray binding, fluorescence 635/667; higher = more signal.
For assay [16], the system named is wheat germ agglutinin (Triticum aestivum), Alexa647-labelled. Description: wheat germ agglutinin binders on compound microarrays, profiling panel, artefact control for SMM control-protein annotation, biochemical, small-molecule microarray, 635/667 nm fluorescence (AID 1140).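 Further: score merges 667 nm feature emission with signal to noise over triplicate slides.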 To be noted: WGA-A647 binding, 635 nm fluorescence, higher = more signal.
The target in assay [17] is Luciferin 4-monooxygenase (Photinus pyralis) (UniProt P08659). Description: firefly luciferase enzyme inhibitors, primary screen, biochemical, luminescence, purified enzyme, 2006 set (AID 1141).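 Further: cell-free assay with purified firefly luciferase at 100 ng per well in PBS; test concentration not given here.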 The settings on record: SteadyGlo luminescence, 30 min, higher = more signal, called active from +8 up or from −8 down.

The source made the active and inactive calls.

Chain of Luciferin 4-monooxygenase (Photinus pyralis) (P08659 whole entry, looked up): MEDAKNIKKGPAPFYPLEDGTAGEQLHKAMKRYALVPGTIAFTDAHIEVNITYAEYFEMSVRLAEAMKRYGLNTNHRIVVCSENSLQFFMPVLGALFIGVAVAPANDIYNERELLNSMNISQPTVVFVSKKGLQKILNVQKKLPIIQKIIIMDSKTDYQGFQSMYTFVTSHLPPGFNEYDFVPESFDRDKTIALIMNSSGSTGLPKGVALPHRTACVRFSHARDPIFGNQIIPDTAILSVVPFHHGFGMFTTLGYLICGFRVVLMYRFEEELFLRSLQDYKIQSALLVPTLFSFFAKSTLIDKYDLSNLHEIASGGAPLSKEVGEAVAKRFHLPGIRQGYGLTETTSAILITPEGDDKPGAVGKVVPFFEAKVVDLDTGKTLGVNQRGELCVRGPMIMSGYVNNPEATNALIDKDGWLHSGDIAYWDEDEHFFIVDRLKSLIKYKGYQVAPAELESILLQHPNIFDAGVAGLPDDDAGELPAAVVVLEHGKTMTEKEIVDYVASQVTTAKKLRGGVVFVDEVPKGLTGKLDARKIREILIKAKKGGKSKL
Chain of Concanavalin-A (Canavalia ensiformis) (P02866 whole entry, looked up): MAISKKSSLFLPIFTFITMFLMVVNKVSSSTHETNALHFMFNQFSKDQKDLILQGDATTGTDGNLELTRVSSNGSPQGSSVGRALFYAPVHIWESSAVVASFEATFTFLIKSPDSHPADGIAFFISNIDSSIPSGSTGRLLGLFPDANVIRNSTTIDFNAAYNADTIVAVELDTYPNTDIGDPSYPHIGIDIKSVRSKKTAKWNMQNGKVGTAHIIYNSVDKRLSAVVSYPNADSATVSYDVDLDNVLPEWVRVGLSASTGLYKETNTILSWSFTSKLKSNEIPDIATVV
Chain of Fibroblast growth factor 2 (Homo sapiens) (P09038 whole entry, looked up): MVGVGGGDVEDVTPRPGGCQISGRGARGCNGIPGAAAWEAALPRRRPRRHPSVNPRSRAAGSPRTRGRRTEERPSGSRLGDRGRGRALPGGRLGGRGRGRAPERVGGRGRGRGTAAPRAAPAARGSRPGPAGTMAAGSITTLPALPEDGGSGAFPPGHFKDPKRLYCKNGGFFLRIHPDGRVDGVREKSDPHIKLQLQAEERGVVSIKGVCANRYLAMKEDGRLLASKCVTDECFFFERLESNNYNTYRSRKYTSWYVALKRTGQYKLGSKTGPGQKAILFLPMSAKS
Chain of Focal adhesion kinase 1 (Homo sapiens) (Q05397 whole entry, looked up): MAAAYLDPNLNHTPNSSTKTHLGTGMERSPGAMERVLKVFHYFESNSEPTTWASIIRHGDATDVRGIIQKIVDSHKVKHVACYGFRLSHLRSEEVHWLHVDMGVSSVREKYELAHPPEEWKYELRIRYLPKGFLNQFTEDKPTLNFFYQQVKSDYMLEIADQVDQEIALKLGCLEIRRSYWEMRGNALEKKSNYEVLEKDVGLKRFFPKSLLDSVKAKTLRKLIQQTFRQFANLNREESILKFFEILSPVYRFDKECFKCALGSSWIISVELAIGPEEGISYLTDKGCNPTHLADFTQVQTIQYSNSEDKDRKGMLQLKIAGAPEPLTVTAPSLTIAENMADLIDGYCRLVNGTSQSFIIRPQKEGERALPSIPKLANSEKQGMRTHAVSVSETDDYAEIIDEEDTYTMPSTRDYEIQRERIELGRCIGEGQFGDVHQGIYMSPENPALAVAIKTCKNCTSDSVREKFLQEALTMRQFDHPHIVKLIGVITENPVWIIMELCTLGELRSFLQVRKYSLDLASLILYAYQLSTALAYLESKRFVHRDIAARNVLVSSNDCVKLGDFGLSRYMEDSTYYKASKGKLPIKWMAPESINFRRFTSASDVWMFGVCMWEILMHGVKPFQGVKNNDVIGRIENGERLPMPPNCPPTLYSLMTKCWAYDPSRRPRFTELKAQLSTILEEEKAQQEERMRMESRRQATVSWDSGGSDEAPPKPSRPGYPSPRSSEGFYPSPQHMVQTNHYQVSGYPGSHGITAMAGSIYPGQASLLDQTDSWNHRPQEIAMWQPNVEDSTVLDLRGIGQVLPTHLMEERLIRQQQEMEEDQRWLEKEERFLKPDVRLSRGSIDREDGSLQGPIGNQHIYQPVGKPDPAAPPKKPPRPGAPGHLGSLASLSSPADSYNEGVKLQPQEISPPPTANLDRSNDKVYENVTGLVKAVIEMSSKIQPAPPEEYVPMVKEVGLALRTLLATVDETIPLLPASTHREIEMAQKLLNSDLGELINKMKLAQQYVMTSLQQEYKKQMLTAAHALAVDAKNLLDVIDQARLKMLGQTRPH
Chain of Follistatin (Homo sapiens) (P19883 whole entry, looked up): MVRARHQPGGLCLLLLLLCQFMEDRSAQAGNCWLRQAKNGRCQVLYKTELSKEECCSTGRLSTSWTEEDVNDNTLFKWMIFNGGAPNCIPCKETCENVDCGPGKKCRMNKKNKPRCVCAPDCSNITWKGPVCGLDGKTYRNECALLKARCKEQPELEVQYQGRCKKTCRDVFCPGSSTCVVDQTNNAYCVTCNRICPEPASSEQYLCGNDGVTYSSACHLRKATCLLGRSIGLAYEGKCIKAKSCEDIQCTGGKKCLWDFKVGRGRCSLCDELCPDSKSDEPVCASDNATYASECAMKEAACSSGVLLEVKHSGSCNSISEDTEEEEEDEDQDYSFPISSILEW
Chain of Albumin (Bos taurus) (P02769 whole entry, looked up): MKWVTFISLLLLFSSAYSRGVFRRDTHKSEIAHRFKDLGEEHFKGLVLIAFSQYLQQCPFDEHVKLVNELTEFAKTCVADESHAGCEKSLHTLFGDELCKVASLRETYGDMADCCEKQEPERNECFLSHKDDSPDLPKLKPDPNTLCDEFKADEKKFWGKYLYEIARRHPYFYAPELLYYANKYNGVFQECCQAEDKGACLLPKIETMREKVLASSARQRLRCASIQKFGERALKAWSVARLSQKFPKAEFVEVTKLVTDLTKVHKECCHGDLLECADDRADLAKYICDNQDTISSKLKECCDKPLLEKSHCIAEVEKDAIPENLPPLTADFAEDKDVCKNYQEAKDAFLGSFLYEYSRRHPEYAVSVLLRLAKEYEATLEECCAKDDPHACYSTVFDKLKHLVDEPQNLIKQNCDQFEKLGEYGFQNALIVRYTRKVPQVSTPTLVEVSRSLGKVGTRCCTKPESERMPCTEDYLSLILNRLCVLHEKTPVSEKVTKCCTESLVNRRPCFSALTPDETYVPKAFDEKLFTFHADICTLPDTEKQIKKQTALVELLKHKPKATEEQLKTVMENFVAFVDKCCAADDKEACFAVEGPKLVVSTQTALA

As for `O=C(NCCN1CCOCC1)[C@@H]1c2ccccc2C(=O)N(C2Cc3ccccc3C2)[C@H]1c1ccc(CO)cc1`, the composite z-score with Albumin (Bos taurus) was 0.268; in assay [2], -0.223; in assay [3] it was 0.0129; in [4], 0.498; in assay [5], 0.866; in assay [6], 1.77. The composite z-score in the assay on Sam68 (KHDRBS1) is 1.01; in [7], -0.419; in [8] it was 0.466; in assay [9], 3.03; in assay [10] it was 1.08; in assay [11], 0.306. The composite z-score in assay [12] is 0.739; in [13] it was -0.506; in [14], 0.082; in the assay with Lefty1, -0.724; in [16], -0.0583. Further, the composite Z-score in assay [1] was -0.27 (inactive). In addition, the z-score was 2.55 in assay [15] and -1.16 (inactive) in assay [17].

As to `C=C[C@H]1C(C(=O)OCC)=CC[C@@H](c2ccccc2)N1S(=O)(=O)c1ccc(C)cc1`, the composite z-score with Albumin (Bos taurus) is 0.644; in assay [2] it was 0.382; in assay [3], -0.0345; in [4] it was 0.627; in assay [5], 1.67; in assay [6] it was 0.516. Besides, the composite z-score in the assay on Sam68 (KHDRBS1) amounted to 1.1; in [7], 0.218; in [8], 0.789; in assay [9], 1.53; in assay [10], 1.22; in assay [11], 0.736. The composite z-score in assay [12] is 0.964; in [13] it was 1.2; in assay [14] it was 0.0703; in the assay on Lefty1, 0.325; in assay [16] it was 0.677. Also, in assay [1], the composite Z-score was -0.176 (inactive). Besides, the values for the z-score in [15] and in assay [17] were 3.33 and 0.26 (inactive), respectively.

Regarding `COC(=O)C1(CC(C)C)C=C2C(=C(c3ccccc3)C(=O)C2C)CN1` (stereo not given), the composite z-score with Albumin (Bos taurus) amounted to 0.581; in [2], 1.31; in [3], 0.54; in assay [4] it was 0.502; in [5] it was 2.15; in assay [6], 0.407. Further, the composite z-score in the assay on Sam68 (KHDRBS1) is -0.213; in assay [7] it was -0.521; in [8], -0.991; in assay [9], 1.75; in assay [10] it was 0.166; in [11] it was 0.879. Moreover, the composite z-score in assay [12] was 0.579; in assay [13] it was 0.111; in [14], 0.953; in the assay with Lefty1, 0.0364; in [16], 0.663. The composite Z-score in assay [1] is 0.465 (inactive). Further, the z-score in assay [15] is 0.674; in assay [17], 0.53 (inactive).

Take `O=C1OCCC/C=C\[C@H]2OC34C=CCN(c5ccc6ccccc6c5)C(=O)[C@H]3N(CCO)C(=O)[C@@H]4C12` (stereo not given in full): the composite z-score in the assay with Albumin (Bos taurus) is -1.75; in assay [2], -0.355; in assay [3], -0.213; in assay [4], 0.959; in assay [5], -0.237; in assay [6] it was 1.48. The composite z-score is -0.359 in the assay on Sam68 (KHDRBS1); -2.13 in [7]; -1.39 in assay [8]; -0.218 in assay [9]; -0.637 in assay [10]; -0.774 in [11]. Moreover, the composite z-score in assay [12] is -2.11; in assay [13], -1.2; in assay [14], -0.634; in the assay on Lefty1 it was -1.22; in [16], 1.13. The composite Z-score in assay [1] is 0.278 (inactive). Moreover, the z-score in [15] was -0.817; in assay [17] it was 0.235 (inactive).

As for `CCOC(=O)C[C@H]1[C@H](OC(=O)c2cc3ccccc3oc2=O)[C@@H](NC(=O)CC(C)C)c2cc(OCCCO)ccc2N1C(=O)c1ccc2ccccc2n1`, the composite z-score with Albumin (Bos taurus) is 0.42; in assay [2], 0.191; in assay [3], -0.237; in assay [4], 0.43; in assay [5], 1.04; in assay [6], 0.102. Besides, the composite z-score in the assay with Sam68 (KHDRBS1) worked out at 1.26; in assay [7] it was 0.324; in assay [8] it was 0.625; in assay [9] it was 0.672; in [10], 0.686; in assay [11], 0.223. Moreover, the composite z-score in [12] came to 0.807; in assay [13] it was 1.03; in [14], 1.51; in the assay on Lefty1 it was 0.903; in [16] it was 0.0235. Besides, in assay [1], the composite Z-score is -0.077 (inactive). The z-score in [15] is -0.551; in assay [17], 0.425 (inactive).

On to `CCOC(=O)C=Cc1cccc(C)c1O`, for which the composite z-score with Albumin (Bos taurus) was -0.268; in assay [2], -0.0881; in assay [3] it was -0.114; in assay [4], 0.422; in assay [5] it was -0.15; in [6], 0.514. The composite z-score is -0.0261 with Sam68 (KHDRBS1); -0.0961 in assay [7]; 0.0646 in assay [8]; 0.0346 in [9]; -0.0448 in assay [10]; 0.617 in [11]. For the same molecule, the composite z-score is 0.252 in [12]; 0.208 in assay [13]; 0.0326 in assay [14]; -0.0408 with Lefty1; -0.399 in [16]. The composite Z-score in assay [1] is -0.352 (inactive). In addition, the z-score in assay [15] is -1.56; in [17], -9.24 (active).
